# Measured values from the supplement of paper PMC12636033.
# ± gives the standard deviation of the averaged measurements. Whole data set: some 33,000 sequences, median “E-score (rank enrichment, -0.5 to 0.5)” near -0.0068, cut for the highest 2% near 0.24. For the sample, the highest values were picked, then their nearest neighbours and some sequences at random.
# Test system: muMax20 (Max(13-93) K31hArg/K57hArg, M65Nle)
# Test: PBM 8-mer E-score (E-score (rank enrichment, -0.5 to 0.5)); higher = stronger preferential binding
# Experimental: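 Protein binding microarray (universal PBM chip covering all 10-mers in fixed probe flanks) with chemically synthesized human Max(13-93) bHLH-LZ analogs (not full-length Max) bearing noncanonical residues (hArg, Tha, Aib, Nle at 65) and aromatic Cys staples. Read-out per 8-mer (and its reverse complement): E-score (rank-based enrichment, -0.5 to 0.5) and Z-score of median probe intensity.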
row,Sequence,PBM 8-mer E-score
1,GGAATCGA,-0.191 ± 0.065
2,ATTCAGCA,0.076 ± 0.071
3,GAATATTA,0.137 ± 0.083
4,AACGAGGT,-0.0494 ± 0.052
5,AGGGCAAA,-0.0293 ± 0.034
6,CTACTTTA,0.0793 ± 0.013
7,GCAGATGA,0.0628 ± 0.064
8,AAAACAAC,0.00369 ± 0.069
9,ATTTTGAG,0.111 ± 0.012
10,CAAGGTAA,0.0156 ± 0.05
11,ATATCTTA,0.0954 ± 0.0085
12,TGGGTTAA,0.053 ± 0.046
13,AACAAATA,0.24 ± 0.0093
14,CTGGAAGA,0.0596 ± 0.037
15,AACATGTA,0.256 ± 0.028
16,ATATGGTA,0.217 ± 0.0028
17,ATATTATC,0.0756 ± 0.14
18,CTGAGCAG,-0.139 ± 0.067
19,CTACGTGA,-0.0185 ± 0.092
20,AACCGCAC,0.0872 ± 0.056
21,TCAGTAAA,0.013 ± 0.12
22,CCAATCCG,-0.198 ± 0.078

row,Sequence,PBM 8-mer E-score
1,AAATGTGG,0.139 ± 0.016
2,CCTCCGAA,-0.0791 ± 0.039
3,AACCTAAC,0.00712 ± 0.17
4,CACATATA,0.325 ± 0.081
5,ACTTCGGG,0.0794 ± 0.099
6,GGCGGGGA,0.245 ± 0.082
7,CCCAAATA,0.176 ± 0.061
8,ATACCTAC,0.129 ± 0.12
9,GCAATAAA,0.0786 ± 0.0037
10,AAATTATG,0.211 ± 0.015
11,CAATCGCG,-0.0427 ± 0.086
12,AACAATAA,0.247 ± 0.0054
13,CCTGATTA,0.14 ± 0.042
14,TAAGCTGA,0.0855 ± 0.056
15,GGGCGGAC,-0.19 ± 0.067
16,TATAATAA,0.315 ± 0.015
17,ATAGTTAC,0.181 ± 0.06
18,ATATGTGC,0.121 ± 0.056
19,AGTATACT,0.258 ± 0.04
20,AGTAATAG,0.227 ± 0.078
21,AACTTCGA,0.0671 ± 0.04
22,CCGTGTTA,0.103 ± 0.017

row,Sequence,PBM 8-mer E-score
1,ACGGCCGG,-0.2416 ± 0.0019
2,GGGATGGA,0.0386 ± 0.042
3,AACCCCAA,0.259 ± 0.015
4,TAATTGTA,0.146 ± 0.091
5,AAGTAACA,0.152 ± 0.018
6,AATGCAAC,0.197 ± 0.047
7,ACTTCCTC,0.052 ± 0.096
8,CCGTGATC,-0.311 ± 0.027
9,ACTGGCTA,-0.11 ± 0.0093
10,CTTATTTA,0.0812 ± 0.083
11,ATAACTAT,0.241 ± 0.0068
12,ATCACGTA,0.144 ± 0.055
13,ACATTGTG,0.144 ± 0.17
14,ACCTATGA,-0.136 ± 0.034
15,ATCATACG,0.184 ± 0.071
16,GCTTTTAA,0.00199 ± 0.15
17,TCATGCAA,0.277 ± 0.021
18,AACATACG,0.278 ± 0.03
19,TACTATAA,0.284 ± 0.021
20,GTATAAAC,0.137 ± 0.05
21,ATACTACA,0.222 ± 0.078
22,AACAAACA,0.234 ± 0.022

row,Sequence,PBM 8-mer E-score
1,GACATATC,0.135 ± 0.032
2,GGTATACA,0.109 ± 0.022
3,TATAAAAA,0.301 ± 0.1
4,CCTTATTC,-0.029 ± 0.059
5,CATTATTC,0.104 ± 0.032
6,ATTAGGAC,0.0695 ± 0.13
7,TAACGGGA,-0.0715 ± 0.059
8,CCACGCGA,0.0738 ± 0.016
9,CCCAATTC,0.249 ± 0.0091
10,ATATAATA,0.302 ± 0.0079
11,AAGATAGT,0.0344 ± 0.11
12,CAACCGAC,0.0428 ± 0.061
13,CCTTAACC,-0.159 ± 0.009
14,ACATAGGC,0.126 ± 0.0047
15,ATACCATG,0.0838 ± 0.02
16,CTTATTAC,0.101 ± 0.014
17,AATACTAT,0.265 ± 0.077
18,ACGTGAAA,0.249 ± 0.083
19,CTTCTCAA,0.0152 ± 0.1
20,ACGGGAGT,0.0635 ± 0.097
